# EPAC2 ant val: Validation qHTS for antagonist of cAMP-regulated guanine nucleotide exchange factor 4 (EPAC2) | Rap guanine nucleotide exchange factor 4 (Homo sapiens), Q8WZA2 | Potency, µM (doses to about 112 µM), for the others: top-dose activity, negative = inhibition, most hits filed as inhibitors | EPAC2 Rap1B BODIPY-GDP exchange, fluorescence | 16,000 compounds, 1.7% hits;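 further: 100% = activation by cAMP agonist control; nearly all actives have a fitted effect of over 40% in size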
#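 Normalized against a 6.5 mM cAMP agonist control, compounds were tested on 100 nM EPAC2 exchanging Rap1B-bound BODIPY-GDP (250 nM) for 50 uM GDP. Fluorescence drop (ex 480, em 540 nm) was tracked at room temperature over 30 min at 5-min intervals.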
# EPAC1 agonist: Validation qHTS for agonist of cAMP-regulated guanine nucleotide exchange factor 3 (EPAC1); EPAC1 Rap1b BODIPY-GDP exchange, fluorescence; Potency, µM, for the others: max response, positive = active, usual class: activators; 16,000 compounds, 1% hits; AID 1645883, 2021; further: nearly all actives have a fitted effect of over 70% in size
# An asterisk follows results filed as active; i = inactive; ? = inconclusive; ! = not active in a repeat; [ ] = dose if it differs, or a comment. Rows were chosen to be rich in hits. Some 2.9% of all compounds tested hit in one or more screens of this group. The call rests on the fitted dose curve; in most records, active means well fitted curve in the direction sought with a large enough effect; inconclusive means small, poorly fitted or top-dose-only effect, or another doubt; inactive means no such curve, though single readings can be large; an effect the other way counts as inactive or inconclusive. Unless noted, on the % scale 0 is the no-effect control and ±100 the full control effect; potency means the concentration at half of the fitted maximal effect.
SMILES,EPAC2 ant val,EPAC1 agonist
Cc1cc(C)c(S(=O)(=O)Nc2ccccc2C(F)(F)F)c(C)c1,44.7µM*,5.8%
O=C(O)c1ccccc1[O-].O=C(O)c1ccccc1[O-].[Zn+2],4.5%,2.7%
O=C1C[C@H]2C=CCc3cccc(c32)CN1Cc1ccc(F)cc1,?,25.6%
C[C@H]1C[C@H]2[C@@H]3CCC4=CC(=O)C=C[C@]4(C)[C@@]3(F)[C@@H](O)C[C@]2(C)[C@@]1(O)C(=O)CCl,?,-39.1%
Oc1ccc(Cl)cc1Sc1cc(Cl)ccc1O,50.1µM*,-30.4%
CSc1ccccc1C(=O)NCc1nc(-c2cccc(NC(=O)c3ccoc3C)c2)oc1C,-26.5%,8.8%
COc1ccccc1-c1ccnc(-n2ncc(C(=O)NC(c3cccnc3)C(F)(F)F)c2C)n1 (stereo unspecified),6.2%,4.2%
COCc1c(C(=O)NC2CCCCCC2)cnn1-c1nccc(-c2cc(C)sc2C)n1,?,20.6%
COc1ccc(C(=O)N2CCCC(c3nc(SCc4ccccn4)ncc3C)C2)cc1F (stereo unspecified),?,-17.0%
COc1cccc(Cn2c(=O)c(-c3cn(C)c4ccccc34)nc3cnc(N4CCOCC4)nc32)c1,13.5%,0.0%
c1cncc(CNc2ccnc(-c3cccnc3)n2)c1,5.9%,20.1%
COc1ccccc1-c1nc(NCc2cccnc2)c2ccccc2n1,-13.5%,-20.6%
c1ccc(C(NCc2cccnc2)(c2ccccc2)c2ccccc2)cc1,10µM*,?
Cc1cccc(CNc2nc(-c3ccc4c(c3)OCO4)nc3ccccc23)c1,?,112µM*
COc1ccc(C(=O)N2CCC3(CCCN(c4ccccc4)C3)CC2)cc1,-19.9%,-19.8%
COc1cc(OC)c(/C=C/c2ccc3ccccc3n2)c(OC)c1,-8.0%,?
O=C(OC[C@H]1O[C@](O)(COC(=O)c2cccnc2)[C@@H](OC(=O)c2cccnc2)[C@@H]1OC(=O)c1cccnc1)c1cccnc1,-1.1%,-15.6%
CN(C)c1ccc(/C=C/c2ccnc3c(-c4ccccc4)cccc23)cc1,-15.7%,?
COc1cc(-c2noc(C)c2-c2ccc3[nH]ccc3c2)cc(OC)c1OC,79.4µM*,-72.6%
Cc1nc(C)c(C(=O)NCc2nc(-c3cccc(NC(=O)c4ccccn4)c3)oc2C)s1,-16.8%,-1.6%
Cc1c(C(=O)N2CC3CCC2C3)sc2ncnc(NCCc3c[nH]c4ccccc34)c12 (stereo unspecified),-13.1%,2.7%
CC(C)CN(C[C@@H](OP(=O)(O)O)[C@H](Cc1ccccc1)NC(=O)O[C@H]1CCOC1)S(=O)(=O)c1ccc(N)cc1,-27.0%,-15.4%
CC1(C)[C@H]2CC[C@]1(C)[C@H](O)C2,10.1%,18.1%
CON=C1C[C@]2(C[C@@H]3C[C@@H](C/C=C(\C)C[C@@H](C)/C=C/C=C4\CO[C@@H]5[C@H](O)C(C)=C[C@@H](C(=O)O3)[C@]45O)O2)O[C@H](/C(C)=C/C(C)C)[C@H]1C,?,-227.0%
CC1(C)C(\C=C/C=C\C=C/C=C2/N(CCCCS(=O)(=O)O)c3ccc4ccccc4c3C2(C)C)=[N+](CCCCS(=O)(=O)[O-])c2ccc3ccccc3c21,-28.4%,?
SMILES,EPAC2 ant val,EPAC1 agonist
c1ccc(Nc2nc(-c3ccc4c(c3)OCO4)nc3ccccc23)cc1,-26.2%,100µM*
NC[C@@H]1O[C@H](O[C@H]2[C@H](O)[C@H](O[C@H]3[C@@H](O)[C@H](N)C[C@H](N)[C@H]3O[C@H]3O[C@H](CN)[C@H](O)[C@H](O)[C@H]3N)O[C@@H]2CO)[C@@H](N)[C@@H](O)[C@@H]1O,16.7%[29.6 µM],-21.8%
CC(C)=CCC/C(C)=C/CC/C(C)=C/CO,44.7µM*!,-16.0%
CC(=O)N1CCC2(CCCN(c3cccc(-c4ccccc4)c3)C2)CC1,44.7µM*,100µM*
Cc1c(N)nc(C(CC(N)=O)NCC(N)C(N)=O)nc1C(=O)NC(C(=O)NC(C)C(O)C(C)C(=O)NC(C(=O)NCCc1nc(-c2nc(C(=O)NCCCN[C@@H](C)c3ccccc3)cs2)cs1)C(C)O)C(O[C@@H]1O[C@@H](CO)[C@@H](O)[C@H](O)[C@@H]1O[C@H]1O[C@H](CO)[C@@H](O)[C@H](OC(N)=O)[C@@H]1O)c1cnc[nH]1 (stereo partly specified),-0.7%,8.5%
O=C1CCN(Cc2ccccc2)CCN1[C@H](COc1ccccc1)Cc1ccccc1,79.4µM*,-6.9%
O=C(c1ccco1)N1CCC2(CC1)CN(c1cccc(-c3ccccc3)c1)C2,?,100µM*
Nc1ccc(O)c(C(=O)O)c1,7.7%,?
